# Data: ChEMBL document CHEMBL3988442, “University of Dundee, Small-Polar-MMV Screening Library” (2021)
# Biological target: T1, Tyrosyl-tRNA synthetase, putative (Trypanosoma cruzi (strain CL Brener)) (UniProt Q4DSP6)
# T1 sequence (whole entry): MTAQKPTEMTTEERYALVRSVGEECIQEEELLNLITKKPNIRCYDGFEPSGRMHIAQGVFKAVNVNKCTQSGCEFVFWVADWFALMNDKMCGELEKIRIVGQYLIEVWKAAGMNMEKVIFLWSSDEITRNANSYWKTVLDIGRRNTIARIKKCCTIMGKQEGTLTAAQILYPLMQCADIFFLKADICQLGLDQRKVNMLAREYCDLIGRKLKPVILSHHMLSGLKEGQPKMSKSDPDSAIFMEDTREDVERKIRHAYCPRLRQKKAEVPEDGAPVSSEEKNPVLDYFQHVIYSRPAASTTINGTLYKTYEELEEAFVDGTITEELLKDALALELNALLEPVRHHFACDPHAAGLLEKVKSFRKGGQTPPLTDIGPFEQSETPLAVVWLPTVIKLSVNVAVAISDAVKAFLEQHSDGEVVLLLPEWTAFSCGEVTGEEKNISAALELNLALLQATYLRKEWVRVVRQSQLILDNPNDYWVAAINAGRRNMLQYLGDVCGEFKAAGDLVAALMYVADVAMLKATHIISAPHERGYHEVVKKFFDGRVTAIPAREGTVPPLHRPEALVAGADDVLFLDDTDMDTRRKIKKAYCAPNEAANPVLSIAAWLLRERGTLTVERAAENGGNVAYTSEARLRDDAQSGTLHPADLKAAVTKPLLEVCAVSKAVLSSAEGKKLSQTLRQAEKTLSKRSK
# Test: Trypanosoma cruzi tyrosyl tRNA synthetase (TcYRS) _High Tyrosine SOP
# Type: functional
# Set-up: scale not given: in the data most compounds retested in dose-response had high values
# Conditions: 30 µM
row,SMILES,Percent Effect
1,O=C(CSc1ccc(F)c(F)c1)NS(=O)(=O)c1ccc2c(c1)OCCO2,-4.31%
2,CC1COCCN1C(=O)c1cccc(OCc2cscn2)c1 (centres undefined),5.26%
3,Cc1[nH]ccc1C(=O)N1CCCC(c2nccn2Cc2cscn2)C1 (centres undefined),7.98%
4,O=C(c1ccc(C(F)(F)F)nc1)N1CCCC(n2cncn2)C1 (centres undefined),-3.35%
5,Cc1ccc2oc(C(=O)N3CCC(C(=O)N4CCCC4)CC3)cc2n1,9.09%
6,Cc1ccc(N2CCCN(C(=O)c3c(C)oc(C)c3C)CC2)nn1,4.74%
7,CN(c1ccncn1)C1CC2(CCN(C(=O)c3ccsc3)C2)C1 (centres undefined),0%
8,CCc1nc(C2CCCN2C(=O)c2ncoc2CC)no1 (centres undefined),2.39%
9,CCc1c(C)nn(CCNC(=O)C2CCCN(C(=O)N(C)C)C2)c1C (centres undefined),5.85%
10,CCn1ncnc1C1CC(=O)NCc2nc3ccccn3c21 (centres undefined),5.85%
11,Cc1nc(CN2CCCC(CCc3ccc(F)cc3F)C2)c[nH]1 (centres undefined),2.66%
12,COc1ccc(C2CC(=O)Nc3c2nc2n3CCCC2)cc1OC (centres undefined),1.6%
13,O=C(c1cc(Cl)c2c(c1)OCO2)N1CCCC(n2ccnc2)C1 (centres undefined),-6.84%
14,Cc1ccccc1N1CC2(CCN(S(=O)(=O)C3CC3)C2)CC1=O (centres undefined),3.87%
15,CCc1nc(CN2CCCN(C(=O)COCC3CC3)CC2)cs1,11%
16,O=C1CN(Cc2ccc(-c3ccccc3C(=O)O)cc2)CCN1,1.06%
17,Cc1cn2c(n1)CCC(NC(=O)c1cc(Br)cn1C)C2 (centres undefined),-1.58%
18,COCc1ncc(CN2CCC(Oc3ccccc3OC)CC2)cn1,5.85%
19,Cn1cc(N2CC3(COCCN(Cc4ccsc4)C3)OCC2=O)cn1 (centres undefined),4.74%
20,CC(C)c1nn(C)c(N2CCOCC2)c1CNCC(=O)N(C)C,7.18%

row,SMILES,Percent Effect
1,CCc1ccsc1C(=O)N1CCN(CC(O)CC)CC1 (centres undefined),2.94%
2,COCCC(=O)N1CCC2(CC1)CC(c1ccccc1)CN(C)C2 (centres undefined),4.79%
3,COc1ccc(CNCc2ccc(N3CCCCC3)nc2)cc1OC,8.13%
4,Cc1cc(C)n(CC2CCCN2CCc2ccncc2)n1 (centres undefined),3.35%
5,COCCc1noc(CN2CCCC2Cn2cc(C)cn2)n1 (centres undefined),0.526%
6,CC(NC(=O)N(C)CCCOc1ccc(F)cc1)c1nncn1C (centres undefined),4.74%
7,CC(Nc1cccc(CN2CCOC2=O)c1)C(=O)Nc1ccccc1F (centres undefined),2.39%
8,COc1cccc2c1OCC(C(=O)NC1CCN(S(C)(=O)=O)CC1)C2 (centres undefined),5.85%
9,CC(=O)N1CCCC1c1cc(N2CCN(C3CCCC3)CC2)cc(C)n1 (centres undefined),4.23%
10,Cn1cnc2c1CCN(Cc1ccc(C(=O)N3CCCC3)cc1)C2,3.35%
11,c1csc(CN2CCOCC3(CCN(C4CCOCC4)C3)C2)n1 (centres undefined),2.63%
12,CCN(CC1CCOC1)C(=O)Nc1ccc(-n2cncn2)nc1 (centres undefined),4.31%
13,Cn1cc(NC(=O)N2CCC(NS(C)(=O)=O)CC2)ccc1=O,-9.09%
14,O=C(NCCNC(=O)c1scnc1Cl)c1ccccc1,7.89%
15,Cc1cc(C(=O)O)cc(S(=O)(=O)Nc2ccc3c(c2)OCO3)c1C,-4.31%
16,Cc1ccc(-c2cc(CN3CCCC(Cn4cncn4)C3)on2)cc1 (centres undefined),0%
17,CNc1cncc(C2CCCN2C(=O)c2ccc3oc(C)cc3c2)n1 (centres undefined),3.17%
18,Cc1cc(NC(=O)CN2CCCC2c2noc(C(C)C)n2)n(C)n1 (centres undefined),2.63%
19,COCCC(=O)N1CCCC2(CCC(=O)N2CCOC)CC1 (centres undefined),2.9%
